Measurements from the supplement of paper PMC10849652.
About 7,900 targets were measured; listed, in parts, are those with a hit and a random draw of the rest. About 0.6% of all pairs of compound and target were hits. Unmarked numbers belong to inactive results.

Columns and labels:
Experiment in all cases: log2 fold change, soluble protein after heating vs DMSO (PISA); higher = thermal stabilisation; K562 cells, 10 uM, 30 min; active = over 0.2 and 3.5 SD of the protein, either way, in both replicates (recomputed)
saracatinib = compound: CN1CCN(CCOc2cc(OC3CCOCC3)c3c(Nc4c(Cl)ccc5c4OCO5)ncnc3c2)CC1 [saracatinib]
In short: (§1)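 K562 cells at 2×10^6 cells/mL were treated with 10 μM compound for 30 min. Aliquots were heated for 3 min across 48°C-58°C, pooled, and extracted in PBS with 0.5% NP-40 at 4°C; soluble protein was the supernatant after 21,000xg for 90 min. Soluble protein was quantified by TMTpro 16plex LC-MS/MS with channel sums equalised, and reported as log2 fold change in thermal stability against DMSO controls, with values from duplicates.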

sotrastaurin = compound: CN1CCN(c2nc(C3=C(c4c[nH]c5ccccc45)C(=O)NC3=O)c3ccccc3n2)CC1 [sotrastaurin]
In short: as §1

alvocidib = compound: CN1CC[C@H](c2c(O)cc(O)c3c(=O)cc(-c4ccccc4Cl)oc23)[C@H](O)C1 [alvocidib]
In short: as §1

Tubastatin A = compound: CN1CCc2c(c3ccccc3n2Cc2ccc(C(=O)NO)cc2)C1 [Tubastatin A]
In short: as §1

[1] = compound: CNC(=O)C1=CC=CC=C1NC2=NC(=NC=C2Cl)NC3=C(C=C(C=C3)N4CCOCC4)OC
In short: as §1

defactinib = compound: CNC(=O)c1ccc(Nc2ncc(C(F)(F)F)c(NCc3nccnc3N(C)S(C)(=O)=O)n2)cc1 [defactinib]
In short: as §1

rucaparib = compound: CNCc1ccc(-c2[nH]c3cc(F)cc4c3c2CCNC4=O)cc1 [rucaparib]
In short: as §1

[2] = compound: CNc1nc(-c2ccc3c(N)n[nH]c3c2)cc(N2C[C@@H](C(=O)NC3CCCCC3)CC[C@H]2C)n1
In short: as §1

encorafenib = compound: COC(=O)N[C@@H](C)CNc1nccc(-c2cn(C(C)C)nc2-c2cc(Cl)cc(NS(C)(=O)=O)c2F)n1 [encorafenib]
In short: as §1

[3] = compound: COC(=O)[C@H](CCSC)NC(=O)C1=C(C=C(C=C1)NC[C@H](CS)N)C2=CC=CC=C2
In short: as §1

[4] = compound: COC1=CC=C(C=C1)CN2C=CC3=C2C=C(C=C3)C(=O)NO
In short: as §1

filanesib = compound: CON(C)C(=O)N1N=C(c2cc(F)ccc2F)S[C@@]1(CCCN)c1ccccc1 [filanesib]
In short: as §1

zotarolimus = compound: CO[C@H]1C[C@@H]2CC[C@@H](C)[C@@](O)(O2)C(=O)C(=O)N2CCCC[C@H]2C(=O)O[C@H]([C@H](C)C[C@@H]2CC[C@H](n3cnnn3)[C@H](OC)C2)CC(=O)[C@H](C)/C=C(\C)[C@@H](O)[C@@H](OC)C(=O)[C@H](C)C[C@H](C)/C=C/C=C/C=C/1C [zotarolimus]
In short: as §1

idasanutlin = compound: COc1cc(C(=O)O)ccc1NC(=O)[C@@H]1N[C@@H](CC(C)(C)C)[C@](C#N)(c2ccc(Cl)cc2F)[C@H]1c1cccc(Cl)c1F [idasanutlin]
In short: as §1

alisertib = compound: COc1cc(Nc2ncc3c(n2)-c2ccc(Cl)cc2C(c2c(F)cccc2OC)=NC3)ccc1C(=O)O [alisertib]
In short: as §1

gefitinib = compound: COc1cc2ncnc(Nc3ccc(F)c(Cl)c3)c2cc1OCCCN1CCOCC1 [gefitinib]
In short: as §1

[5] = compound: COc1cccc2cc(-c3nc([C@H]4CC[C@H](C(=O)O)CC4)n4ncnc(N)c34)[nH]c12
In short: as §1

pictilisib = compound: CS(=O)(=O)N1CCN(Cc2cc3nc(-c4cccc5[nH]ncc45)nc(N4CCOCC4)c3s2)CC1 [pictilisib]
In short: as §1

[6] = compound: COc1cc2nc(-c3cc(F)ccc3O)nc(N[C@@H]3CNC[C@H]3C(C)(C)O)c2cc1OC
In short: as §1

lapatinib = compound: CS(=O)(=O)CCNCc1ccc(-c2ccc3ncnc(Nc4ccc(OCc5cccc(F)c5)c(Cl)c4)c3c2)o1 [lapatinib]
In short: as §1

UniProt Q96NT5, sequence (Q96NT5 whole entry, looked up): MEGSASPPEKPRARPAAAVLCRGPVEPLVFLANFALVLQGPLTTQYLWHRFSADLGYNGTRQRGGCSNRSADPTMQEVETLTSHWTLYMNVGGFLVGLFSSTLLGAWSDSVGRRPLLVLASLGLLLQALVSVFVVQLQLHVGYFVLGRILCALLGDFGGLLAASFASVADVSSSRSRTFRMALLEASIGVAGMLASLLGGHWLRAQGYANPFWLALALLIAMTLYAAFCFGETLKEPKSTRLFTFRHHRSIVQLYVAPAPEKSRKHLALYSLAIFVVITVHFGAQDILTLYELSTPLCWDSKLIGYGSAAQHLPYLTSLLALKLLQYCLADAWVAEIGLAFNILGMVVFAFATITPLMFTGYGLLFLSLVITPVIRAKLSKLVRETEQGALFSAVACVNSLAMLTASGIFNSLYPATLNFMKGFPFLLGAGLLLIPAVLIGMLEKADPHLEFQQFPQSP
UniProt O95359, sequence (O95359 whole entry, looked up): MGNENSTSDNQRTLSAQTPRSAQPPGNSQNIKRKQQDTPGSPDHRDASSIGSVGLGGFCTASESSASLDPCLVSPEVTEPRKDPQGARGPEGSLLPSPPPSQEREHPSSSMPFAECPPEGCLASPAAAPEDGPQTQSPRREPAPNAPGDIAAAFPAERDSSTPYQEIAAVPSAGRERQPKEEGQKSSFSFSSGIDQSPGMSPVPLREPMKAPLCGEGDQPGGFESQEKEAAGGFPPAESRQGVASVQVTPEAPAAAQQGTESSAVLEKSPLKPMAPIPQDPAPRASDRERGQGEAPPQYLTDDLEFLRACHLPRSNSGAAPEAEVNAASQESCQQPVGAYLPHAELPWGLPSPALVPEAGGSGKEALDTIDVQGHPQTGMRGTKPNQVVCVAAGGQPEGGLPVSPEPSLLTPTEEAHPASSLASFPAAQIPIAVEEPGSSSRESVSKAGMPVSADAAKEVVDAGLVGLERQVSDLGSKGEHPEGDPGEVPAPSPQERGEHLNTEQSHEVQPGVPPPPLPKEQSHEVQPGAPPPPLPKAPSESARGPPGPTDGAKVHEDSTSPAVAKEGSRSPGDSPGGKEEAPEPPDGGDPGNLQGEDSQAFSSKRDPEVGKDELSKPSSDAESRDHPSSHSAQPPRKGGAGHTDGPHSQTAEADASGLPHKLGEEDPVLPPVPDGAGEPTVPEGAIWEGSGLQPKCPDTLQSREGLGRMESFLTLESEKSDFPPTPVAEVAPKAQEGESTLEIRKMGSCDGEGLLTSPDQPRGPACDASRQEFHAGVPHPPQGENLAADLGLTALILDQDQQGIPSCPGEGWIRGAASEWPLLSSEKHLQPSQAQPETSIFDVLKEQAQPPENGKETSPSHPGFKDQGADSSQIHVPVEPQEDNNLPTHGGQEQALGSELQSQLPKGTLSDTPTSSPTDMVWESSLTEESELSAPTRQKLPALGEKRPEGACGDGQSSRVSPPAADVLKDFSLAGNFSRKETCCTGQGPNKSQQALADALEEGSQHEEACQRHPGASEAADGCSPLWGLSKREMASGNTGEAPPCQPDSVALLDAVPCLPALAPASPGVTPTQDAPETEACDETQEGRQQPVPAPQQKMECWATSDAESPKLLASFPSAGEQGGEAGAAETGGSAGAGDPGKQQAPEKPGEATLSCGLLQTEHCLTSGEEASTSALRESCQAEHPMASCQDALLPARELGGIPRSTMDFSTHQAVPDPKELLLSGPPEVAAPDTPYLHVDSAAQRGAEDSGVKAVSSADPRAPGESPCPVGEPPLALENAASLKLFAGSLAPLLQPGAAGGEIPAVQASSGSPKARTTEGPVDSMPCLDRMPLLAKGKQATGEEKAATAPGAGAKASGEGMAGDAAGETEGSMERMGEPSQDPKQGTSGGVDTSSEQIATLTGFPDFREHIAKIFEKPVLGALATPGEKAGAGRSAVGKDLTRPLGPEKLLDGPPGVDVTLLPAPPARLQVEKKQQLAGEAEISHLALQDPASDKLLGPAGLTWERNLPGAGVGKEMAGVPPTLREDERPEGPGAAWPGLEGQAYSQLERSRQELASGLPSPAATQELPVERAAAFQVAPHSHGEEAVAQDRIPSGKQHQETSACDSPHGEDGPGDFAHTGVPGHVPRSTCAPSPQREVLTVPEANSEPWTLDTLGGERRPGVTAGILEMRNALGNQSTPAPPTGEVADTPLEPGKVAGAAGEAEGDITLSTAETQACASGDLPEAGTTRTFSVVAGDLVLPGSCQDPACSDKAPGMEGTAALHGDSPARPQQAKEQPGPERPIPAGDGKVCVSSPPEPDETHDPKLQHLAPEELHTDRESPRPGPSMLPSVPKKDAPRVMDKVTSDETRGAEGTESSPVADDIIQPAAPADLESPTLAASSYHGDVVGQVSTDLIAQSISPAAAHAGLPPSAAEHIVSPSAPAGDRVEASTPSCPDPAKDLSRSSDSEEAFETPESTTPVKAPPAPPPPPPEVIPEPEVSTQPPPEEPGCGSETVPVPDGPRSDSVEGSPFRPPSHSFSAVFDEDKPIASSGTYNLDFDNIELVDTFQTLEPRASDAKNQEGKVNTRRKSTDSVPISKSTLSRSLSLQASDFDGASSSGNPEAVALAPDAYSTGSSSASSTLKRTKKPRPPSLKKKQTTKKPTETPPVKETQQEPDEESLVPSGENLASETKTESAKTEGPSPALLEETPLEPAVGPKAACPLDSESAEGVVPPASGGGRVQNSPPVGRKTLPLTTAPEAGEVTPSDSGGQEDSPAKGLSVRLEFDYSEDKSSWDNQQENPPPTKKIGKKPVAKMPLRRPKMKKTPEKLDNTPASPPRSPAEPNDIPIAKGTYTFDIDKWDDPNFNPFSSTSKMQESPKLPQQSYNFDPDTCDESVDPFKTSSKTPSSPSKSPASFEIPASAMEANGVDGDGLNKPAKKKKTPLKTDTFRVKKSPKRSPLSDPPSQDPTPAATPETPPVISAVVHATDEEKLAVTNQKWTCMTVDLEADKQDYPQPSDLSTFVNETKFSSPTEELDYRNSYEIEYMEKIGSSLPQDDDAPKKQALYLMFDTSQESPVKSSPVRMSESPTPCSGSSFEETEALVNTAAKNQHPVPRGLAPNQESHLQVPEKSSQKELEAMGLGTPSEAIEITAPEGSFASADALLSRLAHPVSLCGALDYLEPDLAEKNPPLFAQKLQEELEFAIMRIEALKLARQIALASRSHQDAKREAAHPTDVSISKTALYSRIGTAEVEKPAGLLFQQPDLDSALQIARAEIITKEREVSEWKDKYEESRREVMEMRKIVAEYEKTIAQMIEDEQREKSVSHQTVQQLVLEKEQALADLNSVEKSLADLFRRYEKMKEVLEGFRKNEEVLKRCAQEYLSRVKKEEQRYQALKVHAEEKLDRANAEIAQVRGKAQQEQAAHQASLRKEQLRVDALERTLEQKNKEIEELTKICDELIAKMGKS
UniProt Q9NUW8, sequence (Q9NUW8 whole entry, looked up): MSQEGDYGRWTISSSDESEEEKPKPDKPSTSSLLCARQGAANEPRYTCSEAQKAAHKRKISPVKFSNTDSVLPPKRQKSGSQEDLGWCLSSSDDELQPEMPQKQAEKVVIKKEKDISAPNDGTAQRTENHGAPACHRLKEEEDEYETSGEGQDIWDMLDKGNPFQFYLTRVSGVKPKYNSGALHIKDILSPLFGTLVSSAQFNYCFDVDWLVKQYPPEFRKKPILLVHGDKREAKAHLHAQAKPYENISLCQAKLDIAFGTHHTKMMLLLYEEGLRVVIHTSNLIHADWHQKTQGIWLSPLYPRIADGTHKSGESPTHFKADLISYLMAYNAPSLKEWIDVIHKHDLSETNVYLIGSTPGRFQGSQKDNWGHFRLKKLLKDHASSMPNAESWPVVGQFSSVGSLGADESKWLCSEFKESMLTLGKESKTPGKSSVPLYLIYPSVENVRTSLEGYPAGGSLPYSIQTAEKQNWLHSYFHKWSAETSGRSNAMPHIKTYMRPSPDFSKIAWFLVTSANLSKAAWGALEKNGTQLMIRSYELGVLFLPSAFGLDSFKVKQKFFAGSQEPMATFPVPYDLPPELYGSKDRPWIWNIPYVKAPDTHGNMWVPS
UniProt Q02086, sequence (Q02086 whole entry, looked up): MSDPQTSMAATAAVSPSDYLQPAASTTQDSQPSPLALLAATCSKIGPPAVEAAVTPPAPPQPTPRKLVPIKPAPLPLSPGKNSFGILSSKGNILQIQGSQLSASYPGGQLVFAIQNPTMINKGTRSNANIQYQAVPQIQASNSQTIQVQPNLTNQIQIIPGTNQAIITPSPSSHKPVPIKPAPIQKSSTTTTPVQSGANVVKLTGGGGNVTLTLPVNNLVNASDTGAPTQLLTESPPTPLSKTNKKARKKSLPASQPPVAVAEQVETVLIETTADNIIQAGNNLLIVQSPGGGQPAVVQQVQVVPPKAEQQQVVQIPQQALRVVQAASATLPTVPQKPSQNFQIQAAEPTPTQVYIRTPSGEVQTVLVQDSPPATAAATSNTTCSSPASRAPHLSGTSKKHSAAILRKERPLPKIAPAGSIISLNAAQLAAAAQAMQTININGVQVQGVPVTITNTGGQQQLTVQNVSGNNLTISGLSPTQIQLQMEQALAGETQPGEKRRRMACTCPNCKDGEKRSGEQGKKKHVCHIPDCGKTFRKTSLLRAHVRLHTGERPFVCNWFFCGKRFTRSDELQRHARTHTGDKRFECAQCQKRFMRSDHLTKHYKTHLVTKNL
UniProt Q9NVC3, sequence (Q9NVC3 whole entry, looked up): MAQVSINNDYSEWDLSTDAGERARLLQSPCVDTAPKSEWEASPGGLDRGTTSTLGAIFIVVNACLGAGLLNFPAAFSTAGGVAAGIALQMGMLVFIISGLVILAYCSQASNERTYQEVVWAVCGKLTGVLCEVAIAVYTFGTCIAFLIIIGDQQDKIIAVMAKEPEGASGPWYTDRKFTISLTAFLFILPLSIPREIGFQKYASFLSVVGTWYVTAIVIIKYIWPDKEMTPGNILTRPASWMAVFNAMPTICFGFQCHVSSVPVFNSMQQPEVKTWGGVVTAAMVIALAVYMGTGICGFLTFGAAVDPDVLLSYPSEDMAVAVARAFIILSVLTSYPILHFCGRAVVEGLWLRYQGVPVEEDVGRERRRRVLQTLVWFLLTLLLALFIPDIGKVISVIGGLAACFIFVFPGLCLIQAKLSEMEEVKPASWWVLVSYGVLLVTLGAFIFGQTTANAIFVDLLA

Row | Target | log2 fold change (saracatinib) | log2 fold change (sotrastaurin) | log2 fold change (alvocidib) | log2 fold change (Tubastatin A) | log2 fold change [1] | log2 fold change (defactinib) | log2 fold change (rucaparib) | log2 fold change [2] | log2 fold change (encorafenib) | log2 fold change [3] | log2 fold change [4] | log2 fold change (filanesib) | log2 fold change (zotarolimus) | log2 fold change (idasanutlin) | log2 fold change (alisertib) | log2 fold change (gefitinib) | log2 fold change [5] | log2 fold change (pictilisib) | log2 fold change [6] | log2 fold change (lapatinib)
1 | SYNE1 (UniProt Q8NF91) | -0.054 | -0.086 | 0.011 | 0.193 | -0.14 | -0.092 | -0.039 | 0.045 | -0.101 | 0.076 | 0.316 | -0.079 | 0.019 | -0.029 | 0.002 | 0.049 | 0.084 | 0.187 | – | –
2 | SLC39A11 (UniProt Q8N1S5) | 0.098 | 0.127 | 0.02 | -0.164 | -0.223 | 0.074 | -0.518 (active) | -0.015 | -0.077 | -0.082 | -0.014 | -0.01 | -0.078 | -0.056 | -0.113 | 0.001 | 0.047 | -0.117 | -0.04 | -0.038
3 | TACC2 (UniProt O95359) | -0.003 | 0.115 | -0.084 | -0.041 | 0.075 | -0.091 | -0.045 | -0.105 | -0.013 | 0.039 | – | -0.107 | -0.003 | -0.042 | 0.1 | -0.027 | 0.011 | 0.046 | 0.01 | 0.011
4 | TANGO6 (UniProt Q9C0B7) | -0.09 | -0.135 | -0.084 | 0.116 | -0.077 | – | 0.586 | 0.037 | 0.001 | – | -0.025 | 0.04 | 0.061 | -0.112 | 0.032 | -0.049 | -0.036 | – | -0.015 | 0.022
5 | SSB (UniProt E7ERC4) | -0.05 | – | – | – | – | -0.205 | – | 0.018 | – | -0.092 | – | – | – | – | 0.494 | – | -0.37 | -0.086 | – | –
6 | TCOF1 isoform 3 (UniProt Q13428) | – | 0.326 | – | 0.054 | -0.007 | – | -0.065 | – | -0.084 | – | – | -0.152 | – | – | – | – | – | 0.188 | – | –
7 | TDP1 (UniProt Q9NUW8) | – | – | -0.028 | – | -0.041 | – | – | – | – | – | – | – | -0.015 | – | – | – | – | – | – | –
8 | SLC38A7 (UniProt Q9NVC3) | – | 0.152 | -0.137 | -0.177 | -0.052 | -0.126 | 0.004 | – | 0.016 | -0.261 | -0.042 | -0.098 | 0.095 | -0.077 | -0.136 | 0.035 | 0.069 | 0.022 | 0.01 | -0.057
9 | SMARCA4 (UniProt P51532) | -0.303 | -0.086 | -0.068 | – | -0.17 | 0.134 | 0.099 | -0.091 | 0.049 | 0.022 | -0.101 | 0.124 | 0.09 | 0.15 | -0.086 | – | -0.038 | 0.025 | 0.273 | -0.544 (active)
10 | SPIN4 (UniProt Q56A73) | – | – | – | – | -0.199 | – | – | – | – | – | -1.43 (active) | – | – | – | – | – | – | – | – | –
11 | STK17B (UniProt O94768) | – | – | – | – | -1.03 (active) | – | – | – | – | – | 0.01 | – | – | – | – | – | – | – | – | –
12 | SLC39A1 (UniProt Q9NY26) | – | – | 0.072 | – | -0.129 | – | – | – | – | – | – | – | -0.15 | – | – | – | – | -0.053 | – | –
13 | TC2N (UniProt Q8N9U0) | -0.215 | – | – | 0.308 | – | -0.341 | – | -0.064 | – | -0.096 | – | – | – | -0.003 | 0.012 | -0.066 | 0.127 | – | – | –
14 | TM7SF2 (UniProt O76062) | 0.069 | -0.142 | -0.048 | – | -0.043 | -0.006 | – | 0.018 | – | -0.096 | – | -0.142 | -0.018 | – | – | 0.059 | – | – | -0.143 | 0
15 | TCOF1 isoform 6 (UniProt Q13428) | – | -0.094 | 0.104 | -0.103 | -0.149 | 0.027 | -0.022 | – | 0.162 | -0.053 | -0.318 | -0.087 | -0.062 | – | -0.263 | 0.028 | -0.105 | – | – | –
16 | SNRK (UniProt Q9NRH2) | -0.092 | 0.003 | – | – | – | – | -0.099 | 0.011 | 0.002 | – | 0.15 | 0.158 | – | – | – | – | – | – | 0.84 (active) | 0.016
17 | TEX30 (UniProt Q5JUR7) | -0.065 | – | -0.177 | 0.022 | 0.015 | -0.096 | – | -0.026 | – | 0.017 | -0.063 | – | 0.031 | -0.02 | 0.029 | -0.079 | 0.031 | 0.057 | 0.07 | -0.029
18 | SLC46A1 (UniProt Q96NT5) | – | – | 0.193 | 0.067 | 0.085 | 0.034 | -0.081 | – | -0.051 | -0.011 | – | – | -0.095 | -0.107 | – | – | – | 0.061 | – | –
19 | TBP (UniProt P20226) | 0.316 | – | 0.119 | -0.014 | – | -0.003 | 0.088 | -0.158 | 0.019 | -0.071 | -0.014 | – | -0.1 | -0.076 | 0.148 | 0.044 | 0.081 | – | 0.072 | 0.023
20 | SUPT5H isoform 2 (UniProt O00267) | – | – | – | – | – | -0.005 | – | – | – | -0.058 | – | – | – | – | – | – | – | – | – | –
21 | TAOK2 (UniProt Q9UL54) | – | – | – | -0.003 | 0.244 | – | -0.012 | – | -0.028 | – | 0.189 | – | – | – | 0.107 | -0.095 | 0.003 | 0.003 | -0.02 | 0.022
22 | SP2 (UniProt Q02086) | 0.09 | 0.091 | – | – | – | – | 0.324 | -0.132 | -0.025 | – | -0.319 | 0.012 | – | 0.277 | – | – | – | – | – | –
23 | SSBP4 (UniProt Q9BWG4) | 0.409 (active) | 0 | – | 0.038 | -0.184 | – | 0.022 | 0.031 | -0.18 | – | -0.065 | -0.601 | – | 0.122 | 0.018 | -0.001 | 0.029 | 0.117 | 0.076 | -0.145
